MEKK3 PB1 HTS: raises or lowers MEK5 binding to the human MEKK3 PB1 domain; bead-based flow cytometry, Alexa488-MEK5 binding to MEKK3; actives lie on both sides; 0 = blocked by unlabeled MEK5, 100 = vehicle; 1.4% of 290,000 active; binding response (% of control), % at 10 µM; Q99759;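 active = binding response more than 3 SD above or below the average of its plate-row segment, actives on both sides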;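 note: Alexa488 bead fluorescence after subtracting the streptavidin-only scavenger bead signal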
Target sequence (Q99759 whole entry, looked up, the tested form may be a part): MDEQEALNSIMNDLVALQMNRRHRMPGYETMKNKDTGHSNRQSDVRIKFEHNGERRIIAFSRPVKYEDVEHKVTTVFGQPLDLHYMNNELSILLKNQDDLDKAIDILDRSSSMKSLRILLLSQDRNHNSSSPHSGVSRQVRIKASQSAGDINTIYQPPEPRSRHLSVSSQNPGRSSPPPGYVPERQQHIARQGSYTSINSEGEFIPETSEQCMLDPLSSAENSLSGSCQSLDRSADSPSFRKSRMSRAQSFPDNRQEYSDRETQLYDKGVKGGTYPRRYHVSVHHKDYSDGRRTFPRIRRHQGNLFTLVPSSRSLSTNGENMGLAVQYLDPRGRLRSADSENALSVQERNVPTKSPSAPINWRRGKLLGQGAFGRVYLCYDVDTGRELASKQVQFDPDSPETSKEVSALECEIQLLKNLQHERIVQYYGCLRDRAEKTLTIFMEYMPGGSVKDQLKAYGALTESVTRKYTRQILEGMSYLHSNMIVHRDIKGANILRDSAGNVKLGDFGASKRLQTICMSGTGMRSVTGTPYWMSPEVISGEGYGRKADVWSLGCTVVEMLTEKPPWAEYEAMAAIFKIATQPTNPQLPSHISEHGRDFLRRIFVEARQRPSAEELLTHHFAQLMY
NRP1-CendR mod: modulators of CendR peptide binding to human neuropilin-1; inhibition, % at 25 µM; 0.85% of 360,000 active; O14786; FAM-RPARPAR peptide binding to NRP-1, fluorescence polarization; AID 602438;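 active = inhibition or corrected inhibition above about 18%, plus a signal ratio from 0.5 to 1.5, limit read from the data, passing the limit was not always enough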
SKN-1 inh: C. elegans SKN-1 inhibition; C. elegans VP596 Pgst-4::GFP/RFP ratio, acrylamide-induced, 24 h; inhibition, % at 21.8 µM; 0.49% of 360,000 active;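 active = interference check ratio from 0.5 to 1.5 plus GFP to RFP signal ratio inhibition reaching or exceeding a fixed threshold, cut at about 30% in these data, passing the limit was not always enough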
MEKK2mut PB1 HTS: signal of MEK5 binding to mutant human MEKK2 PB1 domain. 0.35% of 290,000 active. bead flow cytometry, Alexa488-MEK5 binding to MEKK2 mutant. percent response, % at 10 µM; in the data active = percent response above about 24%, passing the limit was not always enough
MEKK2wt PB1 HTS: raises or lowers MEK5 binding to wildtype human MEKK2 PB1 domain. binding response (% of control), % at 10 µM. AID 1531. bead flow cytometry, Alexa488-MEK5 binding to MEKK2 WT; actives lie on both sides. 1.1% of 290,000 active. Q9Y2U5; in the data active = binding response below about 67% or above about 130%
MEKK2wt confirm: raises or lowers MEK5 binding to wildtype human MEKK2, retest. shares compounds with MEKK3 PB1 HTS. bead flow cytometry, Alexa488-MEK5 binding to MEKK2 WT; actives lie on both sides. binding response (% of control), % at 10 µM. 2.4% of 5,900 active. AID 1892; in the data active = binding response below about 16% or above about 210%; inactive = in between
MEKK2mut confirm: signal of MEK5 binding to mutant human MEKK2, retest | bead flow cytometry, Alexa488-MEK5 binding to MEKK2 mutant | AID 1893 | 2% of 5,900 active | shares compounds with MEKK3 PB1 HTS | percent response, % at 10 µM; in the data active = percent response mostly above about 71%, no sharp cut-off; inactive = mostly below about 38%;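 note: higher means compound restores mutant binding toward wildtype level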
MEKK3 confirm: MEKK3-MEK5 PB1 inhibition, single concentration confirmation. AID 1894. shares compounds with MEKK3 PB1 HTS. bead flow cytometry, Alexa488-MEK5 binding to MEKK3; active compounds read low. 1.8% of 5,900 active. binding response (% of control), % at 10 µM;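 active = binding response below 72% of control, or above a set upper limit, though filed actives all read lower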;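 note: lower values mean stronger disruption of MEK5 binding to MEKK3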
Of the large screens only hits and unclear results are named; the others gave an inactive call (follow-up assays come after a bar, where shown); [ ] = another dose, or the depositor's remark. Shown are actives, neighbours in structure and some others; about 3.2% of the full set was active somewhere.

COc1ccc(-n2cccc2/C=C2/NC(=O)N(c3cccc(Cl)c3)C2=O)cc1	MEKK3 PB1 HTS 130 | MEKK2wt confirm inactive | MEKK2mut confirm inactive | MEKK3 confirm inactive
O=C(CN1C(=O)c2ccccc2C1=O)OCC(=O)c1ccccc1	none (no result: MEKK3 PB1 HTS, MEKK2mut PB1 HTS, MEKK2wt PB1 HTS)
CCCOc1ccccc1C(=O)N(Cc1cccc(Br)c1)C1CCS(=O)(=O)C1 (stereo not drawn)	none
COC(=O)c1cn(-c2ccccc2)nc1-c1ccc(OC)cc1	none
Cc1nnc(Sc2cc(C(=O)NCCCN(C)Cc3ccccc3)c3ccccc3n2)s1	MEKK3 PB1 HTS 131.0 | MEKK2wt confirm inactive | MEKK2mut confirm inactive | MEKK3 confirm inactive
CCN(CC)CCCNC(=O)c1cc2c(-c3ccc(Cl)cc3)nn(C)c2s1	MEKK3 PB1 HTS 122, MEKK2mut PB1 HTS 29, MEKK2wt PB1 HTS 218 | MEKK2wt confirm inactive | MEKK2mut confirm inactive | MEKK3 confirm inactive
Oc1ccccc1-c1nnc(-c2ccc(C(F)(F)F)cc2)o1	MEKK3 PB1 HTS 81[inhibitor] | MEKK2wt confirm inactive | MEKK2mut confirm inactive | MEKK3 confirm inactive
Cc1cc(N/N=C/c2cccc(Cl)c2)nc(NCc2ccccc2)n1	MEKK2wt PB1 HTS 149 | MEKK2wt confirm inactive | MEKK2mut confirm inactive | MEKK3 confirm inactive
O=C(NCCCN1CCOCC1)C1CC(=O)N(CCc2ccccc2)C1 (stereo not drawn)	none
Cc1ccc(NC(=O)CCn2c(=O)[nH]c3ccsc3c2=O)cc1	none
N=c1sccn1CC(=O)Nc1ccccc1Sc1ccccc1	MEKK3 PB1 HTS 156.0, MEKK2wt PB1 HTS 178.0 | MEKK2wt confirm inactive | MEKK2mut confirm inactive | MEKK3 confirm inactive
CCCCNC(=O)OCC(CC)NC(=O)OC(C)C (stereo not drawn)	none
OC(COCc1ccccc1)CN1CCN(Cc2ccc3c(c2)OCO3)CC1 (stereo not drawn)	none
CC(C)Cn1c(CN2CCN(C)C(CCO)C2)nc2ccccc21 (stereo not drawn)	none
CCOC(=O)C1CCN(C(=O)Cc2ccc(OC)c(OC)c2)CC1	MEKK3 PB1 HTS 81[inhibitor] | MEKK2wt confirm inactive | MEKK2mut confirm inactive | MEKK3 confirm inactive
COc1ccccc1NC(=O)c1ccc(NC(=O)COC(=O)CC(NC(=O)c2ccccc2Cl)c2ccccc2)cc1 (stereo not drawn)	MEKK3 PB1 HTS 130 | MEKK2wt confirm inactive | MEKK2mut confirm inactive | MEKK3 confirm inactive
Cc1ccc(S(=O)(=O)N(C)C)cc1NC(=O)C(C)OC(=O)c1ccc2c(=O)n3c(nc2c1)CCC3 (stereo not drawn)	none (no result: MEKK3 PB1 HTS, MEKK2mut PB1 HTS, MEKK2wt PB1 HTS)
CCOC(=O)C1CCN(C(=O)COC(=O)COc2ccc(Cl)cc2)CC1	MEKK3 PB1 HTS 37[inhibitor] | MEKK2wt confirm inactive | MEKK2mut confirm inactive | MEKK3 confirm inactive
O=C(Nc1cccc(C(F)(F)F)c1)N1CCC(c2nc(-c3ccc(F)cc3)no2)CC1	MEKK2wt PB1 HTS 173 | MEKK2wt confirm inactive | MEKK2mut confirm inactive | MEKK3 confirm inactive
Cc1cc(N/N=C/c2ccc(Cl)cc2)nc(NCc2ccccc2)n1	MEKK2mut PB1 HTS 54, MEKK2wt PB1 HTS 186 | MEKK2wt confirm inactive | MEKK2mut confirm inactive | MEKK3 confirm inactive
COCCNC(=O)Cn1c(=O)n(CCCCCC(=O)Nc2ccccc2)c(=O)c2sccc21	MEKK3 PB1 HTS 135 | MEKK2wt confirm inactive | MEKK2mut confirm inactive | MEKK3 confirm inactive
CC(OC(=O)c1nn(C)c(=O)c2ccccc12)C(=O)Nc1ccc(S(N)(=O)=O)cc1 (stereo not drawn)	none (no result: MEKK3 PB1 HTS, MEKK2mut PB1 HTS, MEKK2wt PB1 HTS)
Cc1ccc(S(=O)(=O)/N=C/c2ccc(N(C)C)cc2)cc1	none
Cc1sc(NC(=O)c2ccccc2)c(C(c2ccccn2)N2CCN(CCO)CC2)c1C (stereo not drawn)	MEKK3 PB1 HTS 140 | MEKK2wt confirm 1.0[inhibitor] | MEKK2mut confirm inactive | MEKK3 confirm 2.0
CCOc1ccc(OCC(=O)NCCc2nc3ccccc3[nH]2)cc1	none

High-throughput results as filed in PubChem.
